Compounds with a hit are over-represented: about 4.5% of the library has one in this group of screens.
CSC inhib: cancer stem cell inhibition | 1.1% of 300,000 active | inhibition, % at 7.5 µM | cancer stem cell-like cells viability, luminescence; in the data active = inhibition above about 75%; tested in HMLE shEcad cells
Gli-Sufu antag: blocks Gli-Sufu signaling in a luciferase reporter; inhibition, % at 5 µM; Sufu-KO-LIGHT fibroblasts, Gli luciferase reporter luminescence; 0.74% of 340,000 active;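 active = inhibition above about 55%, limit read from the data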;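 note: 0% = DMSO-treated cells and 100% = wells with medium but no cells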
Beta apoptosis: beta cell apoptosis inhibition | INS-1E cytokine-induced death, ATP luminescence, 48 h; percent of positive-control rescue, neutral wells zero | protection from apoptosis, % (test concentration not listed) | 0.8% of 300,000 active | AID 435005;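 active = Every replicate reaches about 75%, or at least half do and their mean reaches it too, limit read from the data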;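 note: 0% = cytokine-treated negative control wells and 100% = positive control rescue; higher means more ATP so stronger rescue from cytokine killing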
Jurkat NFkB inh: inhibitors of the PMA/ionomycin-induced NF-kB reporter in Jurkat cells. PMA/ionomycin-induced NF-kB luciferase reporter, luminescence. inhibition, % at 4 µM. 0.53% of 330,000 active; in the data active = inhibition above about 50%
Mdm2 MdmX PPI: inhibitors of human Mdm2/MdmX interaction; O15151+Q00987; SaOS-2 split-luciferase Mdm2/MdmX complementation, luminescence; inhibition, % at 8 µM; 3% of 330,000 active; AID 485346;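 active = inhibition of at least 50% at 8 µM in the primary screen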
Target sequence (O15151 whole entry, looked up): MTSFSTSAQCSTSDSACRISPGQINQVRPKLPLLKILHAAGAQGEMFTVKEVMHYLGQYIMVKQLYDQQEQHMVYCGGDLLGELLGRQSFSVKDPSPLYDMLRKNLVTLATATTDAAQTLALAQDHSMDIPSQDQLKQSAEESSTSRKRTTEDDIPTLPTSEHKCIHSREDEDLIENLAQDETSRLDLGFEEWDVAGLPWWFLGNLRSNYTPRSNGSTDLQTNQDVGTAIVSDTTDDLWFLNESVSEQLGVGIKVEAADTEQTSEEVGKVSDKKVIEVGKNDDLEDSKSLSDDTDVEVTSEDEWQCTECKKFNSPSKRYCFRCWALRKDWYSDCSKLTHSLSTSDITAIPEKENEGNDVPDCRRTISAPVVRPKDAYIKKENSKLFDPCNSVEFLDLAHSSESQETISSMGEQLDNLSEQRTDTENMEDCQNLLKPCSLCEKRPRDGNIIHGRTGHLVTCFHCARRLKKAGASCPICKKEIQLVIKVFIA
Target sequence (Q00987 whole entry, looked up): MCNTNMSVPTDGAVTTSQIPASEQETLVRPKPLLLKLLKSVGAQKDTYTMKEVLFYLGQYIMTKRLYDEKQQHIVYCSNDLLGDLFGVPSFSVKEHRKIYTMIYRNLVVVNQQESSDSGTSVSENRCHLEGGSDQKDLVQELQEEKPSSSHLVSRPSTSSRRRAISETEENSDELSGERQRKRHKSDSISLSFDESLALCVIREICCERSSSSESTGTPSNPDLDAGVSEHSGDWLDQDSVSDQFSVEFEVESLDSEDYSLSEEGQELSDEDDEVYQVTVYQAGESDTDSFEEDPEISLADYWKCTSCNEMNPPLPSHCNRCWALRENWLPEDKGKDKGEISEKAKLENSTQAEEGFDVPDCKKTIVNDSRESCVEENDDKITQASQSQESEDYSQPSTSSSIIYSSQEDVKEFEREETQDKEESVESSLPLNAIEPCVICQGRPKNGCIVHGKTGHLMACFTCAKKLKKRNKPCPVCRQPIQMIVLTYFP
697 NFkB inh: inhibitors of the PMA/ionomycin-induced NF-kB reporter in 697 B cells. 697 B-cell NF-kB luciferase reporter, 16 h. inhibition, % at 4 µM. 0.33% of 330,000 active. AID 435022; in the data active = inhibition above about 35%
Jurkat NFkB conf: inhibitors of the PMA/ionomycin-induced NF-kB reporter in Jurkat cells, retest; 27% of 2,700 active; AID 435020; Jurkat NF-kB luciferase, 16 h; shares compounds with Jurkat NFkB inh; inhibition, % at 4 µM;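 active = inhibition reaching about 45% at 4 µM in either replicate, limit read from the data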;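 note: plate controls were PMA/ionomycin stimulated DMSO wells for no effect and unstimulated DMSO wells for full effect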
An asterisk follows results filed as active; · = no result shown.

SMILES	CSC inhib	Gli-Sufu antag	Beta apoptosis	Jurkat NFkB inh	Mdm2 MdmX PPI	697 NFkB inh	Jurkat NFkB conf
CCCc1cc(=O)[nH]c(SCC(=O)NCCC2=CCCCC2)n1	-13	-1	-1	17	31	4	·
O=C(Cc1ccccc1)NCc1ccc(-n2cccc2)cc1	57	-16	2	54*	46	-36	14
CCCc1nc2oc3ccccc3c(=O)c2c(=O)n1-c1ccc(C)cc1	-15	-5	4	-159	-170	-83	-54
Cc1ccc(S(=O)(=O)c2ccsc2NC(=O)c2ccccc2)cc1	·	0	·	·	·	·	·
COc1ccc(N2CCN(S(=O)(=O)c3c(C)n(C)c(=O)n(C)c3=O)CC2)cc1	-11	-8	-6	2	15	17	·
CCOc1ccccc1CNC(=O)Cn1ccc2cc(S(=O)(=O)N3CCCC3)ccc21	-8	0	5	13	11	-2	·
CCN(CC(=O)Nc1ccc(OC)cc1)C(=O)c1ccc2c(=O)n3c(nc2c1)CCC3	-3	-2	2	2	21	11	·
CC(C)Cc1nnc(NC(=O)CCC(=O)NC2CCCCCC2)s1	12	-17	0	-1	-18	-11	·
CCn1c(=O)cc(C(=O)OC)sc1=Nc1ccc(F)c(F)c1	11	7	-3	-5	19	-8	·
CCCN1CCc2c(sc(NC(=O)c3ccc(S(=O)(=O)N4CCN(C(=O)OCC)CC4)cc3)c2C(N)=O)C1	-8	29	·	2	-18	-9	·
COC(=O)C1C2CC(C(Br)C2Br)C1C(=O)O (centres undefined)	·	1	·	·	·	·	·
CCn1nnc2cc(C(=O)Nc3cccc(S(=O)(=O)N(C)C)c3)ccc21	-9	-2	-5	4	26	19	·
CC(C)CCNC(=O)C1CCN(S(=O)(=O)c2ccc3c(c2)CC(C)N3C(=O)C2CC2)CC1 (centres undefined)	-13	8	9	14	23	24	·
Cc1[nH]c(C)c(S(=O)(=O)N2CCN(c3ccccc3F)CC2)c1C(=O)N1CCCCC1	-15	14	·	6	10	-9	·
CCc1ccc(C(C)(O)C(CN2CCOCC2)c2ccccc2)cc1 (centres undefined)	-2	-15	-6	-2	-6	-5	·
CCOc1ccc(OCCC(=O)N(CC(C)C)c2c(N)n(Cc3ccccc3)c(=O)[nH]c2=O)cc1	·	3	·	·	·	·	·
CC(=O)Oc1ccc(-c2csc(Nc3cccc(C)n3)n2)cc1	79*	-70	·	-151	-143	-135	-80
CN(C)C(=O)c1cc(C(=O)c2ccc(C(F)(F)F)cc2)c[nH]1	·	-43	·	-39	-29	-79	·
CN(C)CCCNc1cc(O)c2ncccc2c1	·	18	2	56*	20	17	25
CCOC(=O)c1sc(NC(=O)CSc2n[nH]c(-c3ccccc3)n2)c(C#N)c1C	44	16	·	-15	44	-11	·
CC(Sc1nnc(NCc2ccccc2)s1)C(=O)Nc1ccc2c(c1)C(=O)c1ccccc1C2=O (centres undefined)	24	-68	8	-15	23	-86	·
COc1ccccc1C(=O)N1CCN(c2cccc(C(F)(F)F)c2)CC1	61	7	7	66*	41	-49	29
COc1ccc(Nc2nc3ccc(C)cc3cc2C#N)c(OC)c1	1	-20	-17	-2	-21	-20	·
O=C(CCNS(=O)(=O)c1ccc2nsnc2c1)N1CCN(c2ccncc2)CC1	41	9	-10	5	27	-2	·
COc1ccc(OC)c(S(=O)(=O)NC2CC(=O)N(c3cccc(F)c3)C2)c1 (centres undefined)	-5	6	0	2	9	22	·
SMILES	CSC inhib	Gli-Sufu antag	Beta apoptosis	Jurkat NFkB inh	Mdm2 MdmX PPI	697 NFkB inh	Jurkat NFkB conf
COc1ccc(/C=C2/C(=O)OCc3cc(OC)c(OC)cc32)cc1	68	4	24	55*	41	-68	48*
COC(=O)C1C(=O)c2c([nH]c(C(=O)OC3CCCC3)c2C)CC1C (centres undefined)	1	-79	3	-178	-73	-208	-91
COC(=O)c1ccc(NC(=O)c2ccc(NS(=O)(=O)c3cccc4cccnc34)cc2)cc1	8	-4	·	-20	27	2	·
Cn1c(=O)c2c(nc(SCCN3CCOCC3)n2C)n(C)c1=O	1	-3	6	-9	9	-6	·
CCOc1cc(-c2c(C#N)c(N)nc3c2CCCC3)ccc1O	·	8	8	-4	34	-5	·
CCOc1ccc(NC(=O)C2C3CC/C=C\CCC32)cc1 (centres undefined)	3	-11	·	-46	20	-28	·
C=CCOc1ccc(CN(C)CC(=O)Nc2ccc3c(c2)CCC3)cc1	6	22	-5	13	-15	12	·
O=C1CSC(=S)N1N=Cc1ccc(Cl)s1	·	1	·	·	·	·	·
Cc1cc(C)n(-c2nc3c(c(=O)[nH]c(=O)n3C)n2CC(O)COc2ccc(Cl)cc2Cl)n1 (centres undefined)	46	17	49	51*	46	-31	46
CCc1[nH]nc2c1C(c1ccsc1)C(C#N)=C(N)O2 (centres undefined)	-9	-80	-1	-8	31	35	·
Cc1ccccc1C=Nc1ccccc1C(N)=O	-5	-3	2	54*	42	2	11
CCCC[n+]1ccn(C2=C([O-])c3ccccc3C(=O)/C2=N\S(=O)(=O)c2ccccc2)c1	20	12	46	9	41	25	·
CCC(=O)NNc1ccc(Br)cc1	80*	-1	4	16	1	18	·
CC(=O)Nc1ccc(SCC(=O)c2cc(C)ccc2C)cc1	10	5	1	-9	-3	5	·
COc1cccc(CN(C)C(=O)c2ccc(OCC(=O)Nc3cccc(C(F)(F)F)c3)c(OC)c2)c1	26	11	1	56*	35	-35	62*
CC(=O)Nc1ccc(-c2nc3cc(Cl)ccc3o2)cc1	6	-116	5	-152	-199	-239	-99
O=C(/C=C/c1ccc(S(=O)(=O)N2CCOCC2)cc1)NCc1ccccc1Cl	51	5	4	19	11	-31	·
COc1ccc(CCNC(=O)CN2C(=O)COc3ccc(S(=O)(=O)N4CCOCC4)cc32)cc1OC	-1	-9	-9	-13	6	-2	·
CSCCC(NC(=O)c1cccc(C)c1)C(=O)NNC(=O)c1cccs1 (centres undefined)	-11	5	-3	0	12	-11	·
CCc1ccccc1C1=CC(=O)C[C@H](c2ccc(OC)cc2)C1	·	1	-6	15	14	-10	·
O=C(Nc1cc(Cl)ccc1N1CCOCC1)c1ccc(=O)[nH]c1	-5	7	1	14	8	6	·
CS(=O)(=O)N1CCC(C(=O)Nc2cc(Cl)c(Cl)cc2Cl)CC1	4	5	-3	-17	15	-9	·
CC(C)(CNC(=O)CCNC(=O)c1ccc(Br)cc1)N1CCOCC1	-1	-5	-2	5	8	16	·
